Consider 67 compounds from PubChem BioAssay AID651965 (National Center for Advancing Translational Sciences (NCATS), 2013).

Hit rate of the full screen: of about 340,000 compounds, about 6,400 (1.9%) were called active. Where a call stands in place of a potency, no number is given. Inconclusive results (about 4%) are left out. Calls follow the shape of the dose curve; as a rule, active = well fitted falling curve with a large enough effect; inconclusive = small, poorly fitted or top-dose-only effect; inactive = no such curve, though single readings can be large or run the other way. For the sample, actives were picked, then their nearest neighbours and some compounds at random.
Potency is read from the fitted curve at half-maximal effect.

For this test, the target named is ATP-dependent Clp protease proteolytic subunit (Bacillus subtilis (strain 168)) (UniProt P80244). The test can be described thus: qHTS Assay for Activators of ClpP. Also: the source files actives as falling curves though it sought activators and does not explain the sign; nearly all actives have a fitted effect of over 65% in size. The settings on record: purified B. subtilis ClpP, FRET peptide cleavage, 20 min; series mostly up to 57.5 µM. The method, boiled down: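 ClpP 10 microg/mL final, pH 8 Tris/KCl buffer with BSA, glycerol, Tween-20; compound pinned in; FRET-FV substrate; RT 20 min; Ex320/Em430; ΔFRET vs ADEP 5.8 microM, DMSO, no enzyme.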
On the technique in general: In qHTS, concentration-response curves come from the screen itself.
Regarding `O=C1CC2(CCCC2)Oc2ccc(Cl)cc21`, the Potency result is “inactive”.

In the case of `C=CCn1c(-c2sc(-c3ccccc3)nc2C)n[nH]c1=S`, the Potency result was “inactive”. For the compound `O=C(Nc1ccn(Cc2ccccc2F)n1)c1ccc(COc2ccc(Cl)cc2Cl)o1`, the Potency result was “inactive”.

As to `CC1=C2C(=O)OC(c3ccoc3)C2(C)CCC1` (configuration not stated), the Potency is 25.1 µM (active). The value for `O=C(NC(c1ccc(Cl)cc1)c1cnccn1)C1CCN(Cc2ccc(Cl)cc2)CC1` (configuration not stated) was “inactive”; that for `O=C1c2cccc3cccc(c23)N1CN1CCN(c2ccccn2)CC1` was “inactive”; that for `Cc1nn(-c2ccccn2)c2c1C(c1ccncc1)C1=C(CC(C)(C)CC1=O)N2` (configuration not stated) was 31.6 µM (active).

`CN(C)c1ccc(C=Nc2ccc(/C=C/c3ccnc4ccccc34)cc2)cc1`: the Potency result is “inactive”. In the case of `O=c1oc2ccc(C#CC3(O)CCCCC3)cc2cc1-n1cc(-c2ccsc2)nn1` it was 31.6 µM (active).

Regarding `CN(N=O)c1ccc(C=C2c3ccccc3-c3ccccc32)cc1`, the Potency result is “inactive”. As to `COc1ccc(/C=C2\SC(=O)N(CCC(=O)NC3CCS(=O)(=O)C3)C2=O)cc1` (configuration not stated), the Potency entry was “inactive”.

With `CC(C(=O)O)N1C(=O)c2cccc3cccc1c23` (configuration not stated), the Potency result was “inactive”.

With `COc1ccc(N2c3ccccc3CN(Cc3ccccc3)[C@@H](C)[C@H]2Cc2ccc(-c3ccccc3)cc2)cc1`, the Potency result was “inactive”. The value for `CN1CN(C)c2ccc([N+](=O)[O-])c3cccc1c23` was 15.8 µM (active); that for `CCCc1cc(=O)oc2c(C)c(OCC(=O)Nc3ccccn3)ccc12` was “inactive”; that for `O=C(Cn1c(=O)n(Cc2ccccc2)c(=O)c2sc3ccccc3c21)Nc1ccccc1F` was 28.2 µM (active). For `OC(c1ccccc1)c1nc(-c2cnc3ccccc3c2)cs1` (configuration not stated), the Potency entry was “inactive”. In the case of `COC(=O)c1ccc(CN2C(=O)C(Cc3ccccc3)ON=C2c2ncccc2C)o1` (configuration not stated) it was “inactive”; in that of `O=C(Nc1cccc(S(=O)(=O)N2CCOCC2)c1)C12CC3CC(CC(C3)C1)C2`, 31.6 µM (active); in that of `COC(=O)Cc1ccc(OC2(C)CCN(Cc3ccc4c(c3)OCCO4)C2)cc1` (configuration not stated), “inactive”. Consider `O=S(=O)(c1ccc(Cl)cc1)c1nnn2c1nc(NC1CCCC1)c1sccc12`, for which the Potency is 25.1 µM (active).

For the compound `Cc1ccc(C(O)c2ncc(-c3ccccc3F)[nH]2)cc1F` (configuration not stated), the Potency entry was “inactive”. As to `CCCN(CCC)CCNC(=O)c1ccc2c(c1)NC(=O)C(CS(=O)(=O)Cc1cccc(Br)c1)N2` (configuration not stated), the Potency is 2.82 µM (active). The value for `OC(CBr)C[n+]1cccc2cc(Br)ccc21` (configuration not stated) was “inactive”; that for `CN(C)Cc1ccc(F)cc1Sc1cc(Cl)ccc1Cl` was 12.6 µM (active). With `O=C(OCC(=O)N1CCN(C(=O)c2ccco2)CC1)c1cccc(O)c1`, the Potency entry is “inactive”. For the compound `COc1ccccc1/C=C/c1nc(C#N)c(NC(C)c2ccccc2)o1` (configuration not stated), the Potency result is “inactive”.

As to `COC(=O)c1c(C)cc(O)c(C)c1O`, the Potency entry was “inactive”.

For the compound `O=C(O)CCC(=O)N(Cc1ccccc1)Cc1ccccc1`, the Potency entry was “inactive”. For the compound `Cc1ccccc1OCC(=O)Nc1ccc(S(=O)(=O)N2CCOCC2)cc1`, the Potency result was “inactive”. `CC(C)OC(=O)C(C#N)c1nc2ccccc2nc1N1CCN(Cc2ccccc2)CC1` (configuration not stated): the Potency entry is “inactive”. The value for `Cc1ccc(-c2cnc(NCc3ccc(C(C)C)cc3)n2C)cc1` was 28.2 µM (active). Regarding `CC(=O)OC[C@@H]1CN(Cc2ccccc2)C[C@H](n2cnc3c(NCc4ccco4)ncnc32)O1`, the Potency entry was “inactive”.

As to `O=S1(=O)CCN(Cc2ccccc2)CC1`, the Potency result was “inactive”. Take `CN1OC[C@@H]2CN[C@H](c3ccc(-c4ccccc4)cc3)C[C@@H]21`: the Potency result was “inactive”.

Turning to `CCOC(=O)C1C(C)C(C(C)(C)C)N(S(=O)(=O)c2ccc(C)cc2)C1c1ccccc1` (configuration not stated), the Potency result is “inactive”. In the case of `OC[C@@H]1CN(Cc2ccc(F)cc2)C[C@H](n2cnc3c(NC4CCCC4)ncnc32)O1` it was “inactive”; in that of `Cc1cc(Br)cn2c(Cc3ccccc3C(F)(F)F)c(-c3ccc(Cl)cc3)nc12`, “inactive”. With `CCC(=O)Nc1cccc(-c2nc3cc(C)ccc3o2)c1`, the Potency entry was “inactive”. In the case of `CC1(C)O[C@H]2CC(=O)OCC23[C@H]2CC[C@@]4(C)[C@H](c5ccoc5)OC(=O)[C@H]5O[C@]54[C@]2(C)C(=O)C[C@@H]13` (some centres not stated) it was “inactive”. On to `CCCC(=O)Nc1cc(OCC)c(NC(=O)NC2CCCCC2)cc1OCC`, for which the Potency entry was “inactive”.

Take `Nc1nc(CSc2nnnn2-c2ccccc2)nc(Nc2ccccc2)n1`: the Potency entry is “inactive”. As for `CCc1ccccc1NC(=O)CN1CCN(C(=O)c2cc(C3CC3)nn2-c2ccccc2)CC1`, the Potency entry was “inactive”. In the case of `Cc1cccc(NC(=O)CSc2nc(-c3ccco3)cc(C(F)(F)F)n2)c1C`, the Potency entry was “inactive”.

For `Cc1ccc(CN(C(=O)c2ccccc2[N+](=O)[O-])c2ccccn2)cc1`, the Potency entry was “inactive”. In the case of `CCCn1c(=O)c(C(=O)Nc2cc(C)ccn2)c(O)c2ccccc21` it was “inactive”; in that of `Cc1cc(OCC(=O)Nc2nccs2)c2c(C)c(C)c(=O)oc2c1`, 31.6 µM (active). As to `CC(C)Oc1ccc(CN2CCC2(C)C(=O)NCc2ccc(C(F)(F)F)cc2)cc1` (configuration not stated), the Potency entry was “inactive”. Consider `COc1ccc(C(C)(O)c2nc(-c3cc(F)cc(F)c3)cs2)cc1` (configuration not stated), for which the Potency result was “inactive”. The value for `COC(=O)Cn1c(=NC(=O)CSCC(=O)Nc2cc(C)on2)sc2ccccc21` was “inactive”; that for `Cc1nn(-c2ccccc2)c(Cl)c1/C=C/C(=O)c1ccc(O)cc1` was “inactive”; that for `CCc1nc2ccc(C(=O)N3CCN(c4cc(Cl)ccc4C)CC3)cc2nc1CC` was “inactive”. The value for `COc1ccc(S(=O)(=O)N(C)C[C@H]2OCc3cnnn3CCCC(=O)N([C@H](C)CO)C[C@H]2C)cc1` was “inactive”; that for `Cc1ccc(-n2ncc(C(=O)NC3CC3)c2C2CCN(C(=O)OC(C)(C)C)CC2)c(C)c1` was “inactive”; that for `Cc1nc2sc(C)c(C)n2c(=O)c1S(=O)(=O)NCCc1ccc(Cl)cc1` was 3.98 µM (active). The value for `CCCc1nc2sc3c(c2c(=O)n1NC(=O)CCCl)CCCC3` was “inactive”; that for `CCOC(=O)NN1C(=O)c2ccccc2NC1c1cccc(O)c1` (configuration not stated) was 31.6 µM (active); that for `CC(c1ccco1)N(C(=O)COc1ccccc1[N+](=O)[O-])c1ccccn1` (configuration not stated) was 15.8 µM (active). For the compound `Cc1ccc(-c2ccc(=O)n(Cc3ccc(F)cc3Cl)n2)cc1`, the Potency result is “inactive”. Consider `CC(C)(C)c1ccc(OCC(=O)N2CCC(c3nc4ccccc4s3)CC2)cc1`, for which the Potency entry was “inactive”. In the case of `CCN1C(=O)N[C@@H](c2ccccc2)C(C(=O)OC)=C1C` it was “inactive”; in that of `Cc1ccc(Nc2nc(N3CCOCC3)nc(N3CCOCC3)n2)cc1Cl`, “inactive”; in that of `CC1(C(=O)Nc2ccc3c(c2)OCCO3)CSCC(=O)N1CCOc1ccccc1` (configuration not stated), “inactive”.

Take `CCOC(=O)[C@]12CCCC=C1N(CCC1=CCCCC1)C(=O)[C@H](CC(=O)N1CCCCC1)C2`: the Potency entry was “inactive”. In the case of `COc1ccccc1CNC(=O)c1ccc(NC(=O)N2CC(C)Sc3ccccc32)cc1` (configuration not stated), the Potency entry was “inactive”. In the case of `CC1(C(=O)NS(=O)(=O)c2cccc(F)c2)CCN1C(=O)Cc1cc(F)ccc1F` (configuration not stated) it was “inactive”; in that of `COC(=O)Cc1c(C)c2ccc(OCC(=O)NCc3ccc4c(c3)OCO4)cc2oc1=O`, 31.6 µM (active).
